Experimental findings from PubChem BioAssay (NCATS) are described below.

SMILES strings stand for the structures. Results filed as inconclusive are left out. Where a call stands in place of a potency, no number is given. Active and inactive are the calls of the source. The call rests on the fitted dose curve; in most records, active means well fitted cell-killing curve with a large enough effect; inconclusive means small, poorly fitted or top-dose-only effect, or effect the other way; inactive means flat fitted curve, though single readings scatter. *1 amine or outer side, *2 acyl side, *3 side chain or, on linkers, in order; H or OH if unused. Where a SMILES comes first, the peptide text is derived from it. [ ]: non-standard residue; d: D form. X4 = CC(C)=CCc1cc(C(O)C(N[*:1])C(=O)[*:2])ccc1O

The test system of the test is OV90. Briefly: Primary qHTS to identify gynecologic anti-cancer compounds using libraries of approved drugs and bioactive compounds (AID 1345084). Further: nearly all actives have a fitted effect of over 55% in size. Conditions: Gynecologic cancer cell panel viability, ATPlite luminescence, 48 h; series mostly up to 57.5 µM. The method, boiled down: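 In this quantitative HTS, cell killing is estimated from loss of ATP-dependent luciferase light. Cells see five compound concentrations over a 48 h exposure.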
A general note: In qHTS, concentration-response curves come from the screen itself.
With `CN(C)CC1CCOC1(c1ccccc1)c1ccccc1` (stereo not given), the Potency result is “inactive”.

For the compound `O=C(OC1C=C(CO)C2C(OC3OC(CO)C(O)C(O)C3O)OC=CC12)c1ccc(O)cc1` (stereo not given), the Potency entry is “inactive”. Take `CC1(C)CC[C@]2(C(=O)OC3OC(CO)C(O)C(O)C3O)CC[C@]3(C)C(=CCC4[C@@]5(C)CC[C@H](OC6OC(C(=O)O)C(O)C(OC7OC(CO)C(O)C(O)C7O)C6O)C(C)(C)C5CC[C@]43C)C2C1` (stereo not given in full): the activity change, negative = cytotoxicity is 9.69% [at 11.6 µM] (inactive). The same measure, in the same setting: to `CC(C)=CCc1cc(C(O)C2NC(=O)CNC(=O)C(Cc3c[nH]c4ccccc34)NC(=O)C3CCCN3C(=O)CNC(=O)C(C(C)C)NC(=O)CNC2=O)ccc1O` (stereo not given) (cyclo(G[X4]GVGPW); configuration not given here) belongs 5.8% [at 11.6 µM] (inactive). `COc1ccc(CCO[C@@H]2CCCC[C@H]2N2CC[C@@H](O)C2)cc1OC`: the Potency result was “inactive”. Consider `CC12CCC(OC3OC(CO)C(O)C(OC4OC(CO)C(O)C(O)C4O)C3O)CC1=CCC1C2CCC2(C)/C(=C3/COC(=O)C3)CCC12O` (stereo not given), for which the Potency result was “inactive”.

As to `C/C1=C\[C@H]2OC(=O)[C@@H](C)[C@@H]2CC/C(C(=O)O)=C/CC1`, the Potency result was “inactive”.

Take `CC12CCC(OC3OC(CO)C(O)C(OC4OC(CO)C(O)C(O)C4O)C3O)CC1CCC1C2CCC2(C)/C(=C3/COC(=O)C3)CCC12O` (stereo not given): the Potency result is “inactive”. As for `CC1(C)CCC[C@@]2(C)C1[C@H](OC(=O)/C=C/C=C/C(=O)O)C=C1COC(=O)[C@@]12O` (stereo not given in full), the Potency entry was “inactive”. Turning to `CO/N=C(/C(=O)N[C@@H]1C(=O)N2C(C(=O)O)=C(Cn3ccc(=N)n3CCO)CS[C@H]12)c1csc(N)n1`, the Potency entry was “inactive”. As for `CC(C)=CCC[C@](C)(O)[C@H]1CC[C@]2(C)[C@@H]1[C@H](O)CC1[C@@]3(C)CC[C@H](O)C(C)(C)[C@@H]3[C@@H](O[C@@H]3O[C@H](CO)[C@@H](O)[C@H](O)[C@H]3O[C@@H]3O[C@H](CO)[C@@H](O)[C@H](O)[C@H]3O)C[C@]12C` (stereo not given in full), the Potency result was “inactive”. For `C[C@@H]1O[C@@H](O[C@H]2[C@H](OC(=O)[C@]34CCC(C)(C)C[C@H]3C3=CCC5[C@@]6(C)C[C@H](O)[C@H](O[C@@H]7O[C@H](CO)[C@@H](O)[C@H](O)[C@H]7O)[C@@](C)(CO)C6[C@H](O)C[C@@]5(C)[C@]3(C)CC4)OC[C@H](O)[C@@H]2O)[C@H](O)[C@H](O)[C@H]1O[C@@H]1OC[C@@H](O)[C@H](O[C@@H]2OC[C@](O)(CO)[C@H]2O)[C@H]1O` (stereo not given in full), the activity change, negative = cytotoxicity is 1.6% [at 6.55 µM] (inactive).

`CC(=O)OC1C(O)CC2(C)C(CCC(C)C23Cc2c(O)cc(CO)c(C=O)c2O3)C1(C)C` (stereo not given): the Potency result is “inactive”. `C/C(=C\CCC(C)CCO)C(=O)OC1(C)CCC2C(C(=O)O)=COC(OC3OC(CO)C(O)C(O)C3O)C21` (stereo not given): the Potency entry is “inactive”. As for `CC1(C)CCCC2(C)C(C(=O)O)=CCC12` (stereo not given), the Potency entry was “inactive”. As for `O=S(=O)(Nc1ccccn1)c1ccc(N=Cc2c(O)[nH]c3ccc4ncsc4c23)cc1`, the activity change, negative = cytotoxicity is -9.17% [at 11.6 µM] (inactive). Consider `CC(O)/C=C/C1(O)C(C)C(O[C@@H]2O[C@H](CO)[C@@H](O)[C@H](O)[C@H]2O)C(O)CC1(C)C` (stereo not given in full), for which the Potency entry was “inactive”. With `C[C@@H]1O[C@@H](O[C@H]2[C@H](OC(=O)[C@]34CCC(C)(C)C[C@H]3C3=CCC5[C@@]6(C)CC[C@H](O[C@@H]7O[C@H](C(=O)O)[C@@H](O)[C@H](O)[C@H]7O[C@@H]7O[C@H](CO)[C@H](O)[C@H](O)[C@H]7O)[C@@](C)(C=O)C6CC[C@@]5(C)[C@]3(C)C[C@H]4O)O[C@H](C)[C@H](O[C@@H]3O[C@H](C)[C@H](O)[C@H](O)[C@H]3O)[C@@H]2O)[C@H](O)[C@H](O)[C@H]1O[C@@H]1OC[C@@H](O)[C@H](O[C@@H]2O[C@H](CO)[C@@H](O)[C@H](O)[C@H]2O)[C@H]1O` (stereo not given in full), the activity change, negative = cytotoxicity is -26.3% [at 6.55 µM] (inactive). Consider `COC(=O)C12CCC(C)C(C)C1C1=CCC3C4(C)CCC(OC(C)=O)C(C)(C)C4CCC3(C)C1(C)CC2` (stereo not given), for which the Potency entry was “inactive”. Consider `C=C1C(=O)O[C@H](CCC)[C@H]1C(=O)O`, for which the Potency result is “inactive”. Still for that read-out and setting: to `CCOc1cc(CC(=O)NC(CC(C)C)c2ccccc2N2CCCCC2)ccc1C(=O)O` (stereo not given) belongs “inactive”.

On to `COC1=CC(=O)CC(C)C12Oc1cc(OC)cc(O)c1C2=O` (stereo not given), for which the Potency entry is “inactive”. For the compound `O=C1CCC(=O)N(O)CCCCCNC(=O)CCC(=O)N(O)CCOCCNC(=O)CCC(=O)N(O)CCCCCN1`, the Potency entry was “inactive”. On to `CCc1ccc(Cc2ccc3c(c2)[C@]2(OC3)O[C@H](CO)[C@@H](O)[C@H](O)[C@H]2O)cc1`, for which the Potency result was “inactive”. Turning to `C=C(C(=O)O)C1CCC2(C)CCC(O)C(=C)C2C1` (stereo not given), the Potency result is “inactive”. For the compound `C=C(C)C1CCC2(C(=O)O[C@@H]3O[C@H](CO[C@@H]4O[C@H](CO)[C@@H](O)[C@H](O)[C@H]4O)[C@@H](O)[C@H](O[C@@H]4O[C@@H](C)[C@H](O)[C@@H](O)[C@H]4O)[C@H]3O)CCC3(C(=O)O)C(CCC4C5(C)CCC(O)C(C)(C)C5CCC43C)C12` (stereo not given in full), the activity change, negative = cytotoxicity was 15.5% [at 11.6 µM] (inactive). Turning to `CC(NC(=O)C(O)C(C)C)C(=O)NC1C(=O)N(C)CCc2ccccc21` (stereo not given), the Potency result was “inactive”. `CNC(C)C(=O)NC(C(=O)N1CCCC1c1nc(C(=O)c2ccc(F)cc2)cs1)C1CCCCC1` (stereo not given): the Potency entry is “inactive”. In the case of `CCN(Cc1cccnc1)C(=O)CN(c1ccc(OC)nc1)S(=O)(=O)c1ccccc1C`, the Potency result is “inactive”.

As to `COc1ccc(CN2C(=O)C(=O)c3cc(S(=O)(=O)N4CCC[C@H]4COc4cccnc4)ccc32)cc1`, the Potency result was “inactive”.

`CC1=CC(=O)[C@]2(O[C@@H]3O[C@@H](C)[C@H](O)[C@@H](O)[C@H]3OC(=O)/C=C/c3ccccc3)C=CO[C@@H](O[C@@H]3O[C@H](CO)[C@@H](O)[C@H](O)[C@H]3O)[C@H]12`: the Potency entry was “inactive”. For `O=C(O)c1ccccc1NC(=O)N1CCC(c2ccccc2C(F)(F)F)CC1`, the Potency entry was “inactive”.

As for `Nc1nc2c(ncn2[C@@H]2O[C@H](CO)[C@@H](O)[C@H]2O)c(=O)[nH]1`, the Potency result is “inactive”. On the same count and under the same terms, under `C/C1=C\C[C@]2(C)C(=O)C(O)=C([C@H](C)CO)[C@H]2C/C=C(\C)[C@@H](O)CC/C(C)=C/CC1` stands “inactive”. Turning to `C[C@]12C[C@@H](O)[C@@H]3C[C@@]1(O[C@@H]1O[C@H](CO)[C@@H](O)[C@H](O)[C@H]1O)[C@]3(COC(=O)c1ccccc1)C(=O)O2`, the Potency entry was “inactive”.
